For 60 compounds, Inhibition results are on record in ChEMBL document CHEMBL1157539, “Thousands of chemical starting points for antimalarial lead identification” (Nature, 2010).

Structures are written as SMILES.

What all share (format): functional
Assay [1] deals with Plasmodium falciparum. The assay can be described thus: GSK_TCMDC: Inhibition of Plasmodium falciparum 3D7 in whole red blood cells, using parasite LDH activity as an index of growth. Test compounds present at 2uM.
In assay [2] the test system is Plasmodium falciparum. The assay can be described thus: GSK_TCMDC: Inhibition of Plasmodium falciparum Dd2 in whole red blood cells, using parasite LDH activity as an index of growth. Test compounds present at 2uM.
The test system of a further assay is HepG2. The assay can be described thus: GSK_TCMDC: Percent inhibition of human HepG2 cell line. Test compounds present at 10uM.

What is called Inhibition is how much of the control response was suppressed. The low end stands for a response near the control, the high end for a response far below the control. Turning to `COc1ccc(C(=O)CCC(=O)N(Cc2ccc(-c3ccc(CNCc4cccnc4)cn3)cc2)C2CCN(Cc3ccccc3)CC2)cc1F.O=C(O)C(F)(F)F`, the Inhibition was found to be 94% in the assay with Plasmodium falciparum [1], 26% with Plasmodium falciparum [2] and 30% in the assay with HepG2.
The matching figures for `COc1ccc2nccc([C@@H](O)CN3CCC(NC(=O)c4ccc(-c5ccc(C#N)cc5)cc4)CC3)c2c1`: 100%, 91% and 42%.
For `CCOC(=O)c1cn(CC)c2cc(N3CCCCC3)c(F)cc2c1=O`, in that order: 97%, 96% and 0%.
For `Cc1c(F)cc(C(=O)NC2CC2)cc1-c1ccc2c(cnn2S(=O)(=O)c2ccc(Cl)s2)c1`, in that order: 81%, 50% and 24%.
On to `O=C(NCC1CC1)C1CCN(C(c2ccccc2)c2nc3ccccc3s2)CC1` (stereo not given), for which the Inhibition is listed as 92% with Plasmodium falciparum [1], 49% with Plasmodium falciparum [2] and 0% in the assay with HepG2.
The matching figures for `Br.CN1C(=O)C(=O)N(CCCCCONC(=N)N)C1=S`: 100%, 1% and 21%.
For `CCCCCCn1c(Sc2ccc(C#N)c([N+](=O)[O-])c2)nnc1-c1ccccc1`, in that order: 97%, 41% and 23%.
With `CC1CCCCN1CCCNc1ncc2c(-c3ccc(NC(=O)Nc4cc(C(F)(F)F)ccc4F)c(F)c3)nn(C)c2n1.O=C(O)C(F)(F)F` (stereo not given), the Inhibition in the assay with Plasmodium falciparum [1] turned out to be 100%; with Plasmodium falciparum [2] it was 97%; in the assay on HepG2, 27%.
Take `CCN(CC)CCN(Cc1ccc(-c2ccc(C(F)(F)F)cc2)cc1)C(=O)Cn1c(CCc2ccc(F)c(F)c2)cc(=O)c2ccccc21.O=C(O)C(O)C(O)C(=O)O`: the Inhibition is on record as 95% in the assay with Plasmodium falciparum [1], 26% with Plasmodium falciparum [2] and 23% with HepG2.
The matching figures for `CCc1c(CCNCCCC(C)CCNCCc2ccc(OC)c(OC)c2CC)ccc(OC)c1OC.Cl` (stereo not given): 100%, 27% and 99%.
For `COc1ccc(Nc2nc(N/N=C/c3ccc(O)cc3)nc(Nc3ccc([N+](=O)[O-])cc3)n2)cc1`, the results for the Inhibition in the assay with Plasmodium falciparum [1], in the assay with Plasmodium falciparum [2] and in the assay with HepG2 were 93%, 16% and 0%, respectively.
The matching figures for `CNCCNCc1ccc(-c2cccc(-c3nc4cc(F)ccc4[nH]3)c2)cc1.O=C(O)C(F)(F)F`: 93%, 1% and 10%.
For the compound `Nc1ncc(-c2cn[nH]c2)cc1-c1nc2cc(Cl)cnc2[nH]1`, the Inhibition is recorded as 100% in the assay on Plasmodium falciparum [1], 70% with Plasmodium falciparum [2] and 40% in the assay on HepG2.
For `O=c1cc(NCCCNCc2cccc(OC(F)(F)F)c2)[nH]c2ccccc12`, in that order: 97%, 72% and 0%.
The matching figures for `Cl.N#Cc1ccc2c(c1)CCN(CCC1CCC(NC(=O)c3cc4ccccc4[nH]3)CC1)CC2` (stereo not given): 89%, 25% and 17%.
For `Cc1cc(C)c2ncc(C(=O)O)c(O)c2c1`, in that order: 93%, 60% and 0%.
Take `COc1ccc(-c2cccc(NC(=O)c3cccc(Cl)c3)c2)cc1CNC(C)C.O=C(O)C(F)(F)F`: the Inhibition in the assay with Plasmodium falciparum [1] worked out at 100%; in the assay on Plasmodium falciparum [2] it was 8%; in the assay on HepG2 it was 15%.
Regarding `Cc1ccc(-c2ccn(Cc3ccc(OCc4ccccc4)cc3)n2)cn1.Cc1ccc(-c2ccnn2Cc2ccc(OCc3ccccc3)cc2)cn1`, the Inhibition in the assay on Plasmodium falciparum [1] amounted to 93%; in the assay on Plasmodium falciparum [2], 92%; in the assay with HepG2 it was 1%.
Turning to `CN1CCC[C@H]1COc1ccc(CN2CC[C@H](NC(=O)c3ccc(Cl)c(Cl)c3)C2)c2ccccc12.O=C(O)C(F)(F)F`, the Inhibition amounted to 100% with Plasmodium falciparum [1], 98% in the assay with Plasmodium falciparum [2] and 47% in the assay with HepG2.
The matching figures for `N#Cc1cccc(C(=O)NC2CCN(c3ccnc(Nc4ccc(F)cc4)n3)C2)c1` (stereo not given): 98%, 91% and 4%.
With `CN1CCN(c2ccc(-c3nc4ccc(OCc5cc(Cl)cc(Cl)c5)c(C(N)=O)c4[nH]3)cc2)CC1`, the Inhibition is 100% in the assay with Plasmodium falciparum [1], 85% in the assay with Plasmodium falciparum [2] and 45% in the assay on HepG2.
For `N#Cc1cccc(NC(=O)C2=C(CCc3ccc4c(c3)OCO4)NC(=O)NC2c2cccc(C#N)c2)c1` (stereo not given), in that order: 96%, 47% and 3%.
`Cc1cccc(C(=O)Nc2ccnc(N3CCC(N(C)Cc4ccccc4)CC3)c2)c1.O=C(O)C(F)(F)F`: the Inhibition in the assay on Plasmodium falciparum [1] turned out to be 93%; in the assay with Plasmodium falciparum [2], 2%; in the assay with HepG2, 12%.
In the case of `COc1ccc(N2CCN(CCCN3CCN(C(=O)c4ccc(/C=C/c5ccc(Cl)c(Cl)c5)cc4)CC3)CC2)c(OC)c1.O=C(O)/C=C/C(=O)O`, the Inhibition with Plasmodium falciparum [1] was 93%; in the assay on Plasmodium falciparum [2], 52%; in the assay with HepG2, 47%.
The matching figures for `COc1ccc2nccc([C@@H](O)CN3CCC(NCc4cc5oc(=O)n(C)c5cc4F)CC3)c2c1.O=C(O)C(=O)O`: 99%, 72% and 0%.
Turning to `O=C(NC1c2ccccc2Oc2ccccc21)c1ccccc1O`, the Inhibition in the assay with Plasmodium falciparum [1] is listed as 95%; with Plasmodium falciparum [2], 0%; in the assay with HepG2 it was 0%.
Turning to `COc1ccc(Cc2nc(/N=C(\N)Nc3ccccc3)ccc2OC)cc1`, the figures for the Inhibition in the assay on Plasmodium falciparum [1], in the assay on Plasmodium falciparum [2] and in the assay with HepG2 were 93%, 68% and 40%, respectively.
The matching figures for `CCOC(=O)c1c(SCc2cccc(F)c2F)[nH]c2ccccc2c1=O`: 98%, 95% and 1%.
The matching figures for `COc1c(C2CCN(CCCCNC(=O)c3ccc(-c4ccc(C(F)(F)F)cc4)c(C(=O)OC(C)C)c3)CC2)ccc2c1CCCC2`: 90%, 30% and 24%.
Consider `O=C(Cc1ccc(NC(=O)c2ccc(O)c(-c3ccc(Cl)c(Cl)c3)c2)cc1)NCc1cccc(C(F)(F)F)c1`, for which the Inhibition with Plasmodium falciparum [1] is 95%; in the assay on Plasmodium falciparum [2] it was 28%; in the assay on HepG2, 0%.
Turning to `CCOc1cc(C(=O)N[C@@H](Cc2ccccc2)[C@H](O)CNC(C)(C)c2cccc(OC)c2)cc(N2CCCS2(=O)=O)c1`, the Inhibition in the assay on Plasmodium falciparum [1] was found to be 99%; with Plasmodium falciparum [2], 99%; in the assay with HepG2 it was 0%.
As to `CC(C)Sc1nc2c(c(=O)n1CCc1ccccc1)C1(CCCCC1)Cc1ccccc1-2`, the results for the Inhibition in the assay on Plasmodium falciparum [1], in the assay on Plasmodium falciparum [2] and in the assay with HepG2 were 92%, 5% and 8%, respectively.
The matching figures for `CCOc1cc(C)c(C2CCN(CCCCNC(=O)c3ccc(NC(=O)c4ccc(Cl)cc4)cc3)CC2)cc1C`: 100%, 87% and 10%.
For `CN(C)CCCOc1cccc(NC(=O)Nc2ccc(Cl)c(Cl)c2)c1.O=C(O)C(F)(F)F`, in that order: 90%, 8% and 6%.
As for `Cc1oc(-c2ccc(Cl)cc2)cc1C(=O)NCCC1CCN(CCCCCNC(=O)/C=C/c2ccc(Cl)c(Cl)c2)CC1`, the Inhibition in the assay on Plasmodium falciparum [1] turned out to be 100%; in the assay on Plasmodium falciparum [2], 88%; in the assay with HepG2 it was 100%.
For the compound `COc1cc(C=NN=c2cc(C)[nH]c3ccccc23)cc(OC)c1OC`, the Inhibition turned out to be 100% in the assay with Plasmodium falciparum [1], 95% in the assay with Plasmodium falciparum [2] and 5% with HepG2.
Regarding `CCC(C)c1ccc(NC(=O)C(C)c2ccc([N+](=O)[O-])cc2)cc1` (stereo not given), the results for the Inhibition with Plasmodium falciparum [1], with Plasmodium falciparum [2] and with HepG2 were 100%, 100% and 14%, respectively.
For the compound `O=C(NCc1ccccc1)C1Cc2c([nH]c3ccc(Br)cc23)C2(CCN(Cc3ccccc3)CC2)N1` (stereo not given), the Inhibition turned out to be 98% in the assay with Plasmodium falciparum [1], 70% in the assay with Plasmodium falciparum [2] and 15% in the assay with HepG2.
For `COCCN1CCC(C(=O)NCC(C)(C)c2nc(-c3ccc(Br)c(O)c3)c(-c3ccncc3)[nH]2)CC1.Cl`, in that order: 99%, 6% and 0%.
Consider `CCOc1cc(O)c(-c2nc(N)ncc2-c2ccc3c(c2)OCCO3)cc1CC`, for which the Inhibition with Plasmodium falciparum [1] amounted to 99%; in the assay on Plasmodium falciparum [2], 68%; in the assay on HepG2, 0%.
With `CN1CCN(CCCN(Cc2cccc(-c3ccc(CNCCc4ccccc4)cc3)c2)C(=O)c2cccs2)CC1.O=C(O)C(F)(F)F`, the Inhibition was found to be 100% in the assay on Plasmodium falciparum [1], 97% in the assay with Plasmodium falciparum [2] and 86% with HepG2.
For `COc1cccc(CN2CCCC(COC(c3ccc(F)cc3)c3ccc(F)cc3)C2)c1O` (stereo not given), in that order: 98%, 100% and 24%.
For `OC(c1nnc(S)n1-c1ccccc1)C(O)c1nnc(S)n1-c1ccccc1` (stereo not given), in that order: 92%, 89% and 18%.
For `CCC(C)(C)c1ccc2nc(N)nc(N)c2c1C`, the Inhibition is recorded as 91% in the assay with Plasmodium falciparum [1], 82% with Plasmodium falciparum [2] and 62% in the assay with HepG2.
For `Cc1ccc(NC(=O)Nc2ccc(S(=O)(=O)c3ccc(NC(=O)Nc4ccc(C)c(Cl)c4)cc3)cc2)cc1Cl`, in that order: 99%, 42% and 49%.
For the compound `COc1cccc(CN2CCCC(OC(c3ccc(F)cc3)c3ccc(F)cc3)C2)c1O` (stereo not given), the figures for the Inhibition in the assay on Plasmodium falciparum [1], in the assay with Plasmodium falciparum [2] and with HepG2 were 95%, 95% and 8%, respectively.
For `O=C(Nc1nc(-c2ccccn2)cs1)c1ccccc1COc1ccccc1`, the Inhibition was 83% in the assay on Plasmodium falciparum [1], 42% in the assay on Plasmodium falciparum [2] and 34% in the assay with HepG2.
Regarding `O=C(NCc1ccc(F)cc1)c1cnc(N2CCN(c3ccncc3)CC2)c(Cl)c1.O=C(O)C(F)(F)F`, the Inhibition in the assay on Plasmodium falciparum [1] was 98%; in the assay with Plasmodium falciparum [2], 44%; in the assay on HepG2, 30%.
For `COc1ccc(Br)cc1C1C2C(=O)N(c3ccc(Br)cc3)C(=O)C2C2(C(=O)O)CC(OCc3ccccc3)CN12` (stereo not given), in that order: 100%, 99% and 16%.
Turning to `O=C(Nc1ccc2nc3n(c(=O)c2c1)CCCCC3)C(=O)N1CCC(Cc2ccccc2)CC1`, the Inhibition is recorded as 91% with Plasmodium falciparum [1], 70% in the assay on Plasmodium falciparum [2] and 12% with HepG2.
Consider `O=S(=O)(c1c(Cl)cc(Cl)cc1Cl)N1CCCCC(c2ccc(F)c(F)c2)=N1`, for which the figures for the Inhibition with Plasmodium falciparum [1], in the assay with Plasmodium falciparum [2] and with HepG2 were 87%, 65% and 5%, respectively.
The matching figures for `NS(=O)(=O)c1cccc(Nc2nccc(-c3cnn4ncccc34)n2)c1`: 89%, 89% and 39%.
For `O=C(NCCCCN1CCC(c2c[nH]c3ccccc23)CC1)c1ccc(-c2ccc(C(F)(F)F)cc2)cc1`, in that order: 98%, 22% and 34%.
The matching figures for `COc1ccc2nccc([C@@H](O)CN3CCC(NCc4cn5cc(F)ccc5n4)CC3)c2c1.O=C(O)C(=O)O`: 96%, 5% and 19%.
Turning to `O=C(CC(=O)C(F)(F)F)c1ccc2c(c1)OCO2`, the results for the Inhibition with Plasmodium falciparum [1], with Plasmodium falciparum [2] and with HepG2 were 96%, 0% and 44%, respectively.
The matching figures for `O=S(=O)(Nc1cccc(F)c1CNCc1ccccn1)c1ccc(Cl)c(Cl)c1`: 92%, 34% and 45%.
For `COc1ccc2nccc(N3CCCN(CCNS(=O)(=O)c4ccc5c(c4)NC(=O)CS5)CC3)c2n1.Cl`, the Inhibition in the assay on Plasmodium falciparum [1] is 97%; with Plasmodium falciparum [2], 15%; in the assay with HepG2, 0%.
The matching figures for `O=C(n1c(-c2cc3ccccc3n2C(=O)C(F)(F)F)cc2ccccc21)C(F)(F)F`: 94%, 80% and 30%.
On to `Cc1cccc2nc(-c3ccc(-c4cccc(NC(=O)Cc5c[nH]cn5)c4)cc3)[nH]c12`, for which the values for the Inhibition with Plasmodium falciparum [1], in the assay with Plasmodium falciparum [2] and in the assay on HepG2 were 98%, 21% and 13%, respectively.
`Nc1nccc(-c2ccc3c(/C=C/c4ccccc4)cnc(N)c3c2)n1`: the Inhibition in the assay on Plasmodium falciparum [1] amounted to 100%; with Plasmodium falciparum [2] it was 100%; in the assay on HepG2 it was 32%.
